PubChem BioAssay (NCI)
Compounds without any hit were thinned out: in the full panel of roughly 79,000, 15% have a hit. The source made the active and inactive calls. Cut-off read from the data, not from the text of the source: active = growth inhibition above about 70%; inactive = the rest.

Assays:
[1] = NCI Yeast Anticancer Drug Screen. Data for the rad50 strain (AID 155);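 note: 0% = growth of vehicle-only cultures of the same strain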; details: S. cerevisiae rad50 strain growth inhibition; at 50.0 µM; hits give high values
Method in brief: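 Growth of the mutant yeast was measured after compound exposure and referenced to vehicle-treated cultures.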

[2] = NCI Yeast Anticancer Drug Screen. Data for the mec2-1 strain (AID 157); details: S. cerevisiae mec2-1 strain, at 50.0 µM, hits give high values
Method in brief: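 Using mec2-1 yeast: add compound, measure growth, express inhibition versus vehicle-treated cultures.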

[3] = NCI Yeast Anticancer Drug Screen. Data for the sgs1 mgt1 strain (AID 161);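 note: 0% = growth of cultures given vehicle only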; details: S. cerevisiae sgs1 mgt1 strain, at 50.0 µM, hits give high values
Method in brief: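 Yeast cells carrying a defined DNA-repair defect were exposed to test compounds. Growth inhibition was measured relative to vehicle-treated controls.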

[4] = NCI Yeast Anticancer Drug Screen. Data for the cln2 rad14 strain (AID 165);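 note: 0% = growth equal to vehicle treated cultures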; details: S. cerevisiae cln2 rad14 strain, at 50.0 µM, hits give high values
Method in brief: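 Yeast strain cln2 rad14, bearing defects in cell cycle control and DNA repair, serves as the test system; values reflect growth inhibition compared with vehicle.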

[5] = NCI Yeast Anticancer Drug Screen. Data for the bub3 strain (AID 167); details: S. cerevisiae bub3 mutant strain, at 50.0 µM, hits give high values
Method in brief: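 Whole-cell yeast assay. The mutant strain was incubated with compounds, and growth inhibition was determined by comparison with vehicle-treated cells.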

[6] = NCI Yeast Anticancer Drug Screen. Data for the mlh1 rad18 strain (AID 175); details: S. cerevisiae mlh1 rad18 strain growth inhibition; at 50.0 µM; hits give high values
Method in brief: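 Steps: expose repair-defective yeast to compound; measure growth; express inhibition against vehicle-treated controls.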

Measured: growth inhibition

COC(=O)c1cc2ccc1OCC#CC#CCOc1ccc(cc1C(=O)OC)OCC#CC#CCO2
inactive: [1] -1.9% | [2] 5.5% | [3] 7.35% | [4] 5.75% | [5] -0.7% | [6] 19.2%

CC1(C)CSC(C)(C)C(=O)N1
inactive: [1] 4.9% | [2] -1.95% | [3] -3.6% | [4] -6.85% | [5] -2.2% | [6] -1.1%

CC(C)COC(=O)N1N=NC2C3CC(=O)C(O3)C21 (configuration not stated)
inactive: [1] 9.8% | [2] -9.7% | [3] -14.2% | [4] 11.6% | [5] -7.75% | [6] -4.75%

Cc1cc(N(CCC#N)CCC#N)ccc1/C=C1N=C(/C=C\c2ccccc2)N(c2ccc(C(=O)O)cc2)C\1=O
inactive: [1] -3.65% | [2] -45.5% | [3] -16.9% | [4] -6.3% | [5] -16.4% | [6] -26.1%

CC(=O)OCc1ccc2ccccc2c1
inactive: [1] -9.35% | [2] -29.7% | [3] -10.8% | [4] -3.2% | [5] -7.65% | [6] -14.7%

Cc1nc(N)c2c(ncn2C2OC(CO)C(O)C2O)n1 (configuration not stated)
inactive: [1] 9.35% | [2] 1.85% | [3] -5.3% | [4] -8.8% | [5] -9.15% | [6] 14.6%

C#CCCOC1(OC)N=NC(C)(C)O1 (configuration not stated)
inactive: [1] 1.05% | [2] 0.9% | [3] -6.95% | [4] 12.3% | [5] -2.65% | [6] -24.6%

O=CC(NC(=O)N(CCF)N=O)C(O)C(O)C(O)CO (configuration not stated)
inactive: [1] -15% | [2] -4.05% | [3] 2.5% | [4] -15.6% | [5] 1.3% | [6] -44.4%

Cc1nn(C(=O)c2ccc(Cl)cc2)c2c1C(c1ccc(O)cc1)SC(N)=N2 (configuration not stated)
inactive: [1] -33% | [2] -49.1% | [3] -43.7% | [4] -26.8% | [5] -23.9% | [6] -31.2%

CCN(CC)CCCn1cnc2ncccc2c1=O
inactive: [1] -12.3% | [2] -5.7% | [3] 8.8% | [4] 21% | [5] -9.2% | [6] -3.3%

CCNc1nnc(N=Nc2ccccc2)s1
inactive: [1] 0.5% | [2] 12.8% | [3] 13.4% | [4] -2% | [5] 7.55% | [6] 3.65%

CC(=O)OC(C)CCl (configuration not stated)
inactive: [1] -27.6% | [2] -48.1% | [3] -34% | [4] 2.6% | [5] -17.7% | [6] -14.2%

O=C(O)C1CC2C3CCC2C1C3=O (configuration not stated)
inactive: [1] -8.8% | [2] -26.3% | [3] 23.1% | [4] 4.4% | [5] -2.8% | [6] -34.7%

O=C1NC(c2ccco2)N2C(=O)NC(c3ccco3)N12 (configuration not stated)
inactive: [1] 15.2% | [2] 21.5% | [3] 24.5% | [4] 12.6% | [5] 18.6% | [6] 16.7%

O=C(O)Cc1nc(Cl)ccc1Cl
inactive: [1] 16.1% | [2] -7.2% | [3] -0.3% | [4] -15.2% | [5] -1.25% | [6] -1.1%

CCC1CNCCC1CC(=O)O (configuration not stated)
inactive: [1] 7.95% | [2] -12.8% | [3] -2.05% | [4] 24.8% | [5] -1.2% | [6] -22.2%

O=C1/C(=C/c2ccc(Cl)cc2)CCC1CCN1CCOCC1 (configuration not stated)
inactive: [1] 46.9% | [2] 40.5% | [3] 51.2% | [4] 60% | [5] 41.2% | [6] 59.2%

COC(=O)c1ccc(F)cc1
inactive: [1] -53.9% | [2] -25.9% | [3] -25.5% | [4] -1.45% | [5] -51.6% | [6] -46.3%

Cc1cc(=O)[nH]c2c1CCCC2
inactive: [1] -13.7% | [2] 10.8% | [3] 10% | [4] -38.4% | [5] -26.6% | [6] 8.25%

Cc1ccc(C)c(NC(=O)Nc2cccc(Cl)c2)c1
inactive: [1] -6.1% | [2] 21.2% | [3] -5.85% | [4] -4.95% | [5] 9.4% | [6] -7.65%

N=c1nc2ccc3ccccc3c2nn1-c1ccc([N+](=O)[O-])cc1
inactive: [2] 16.4% | [3] 13.8% | [4] -5.4% | [5] 18.6% | [6] 27.2%
active: [1] 88%

Cc1cc(C(N)=O)no1
inactive: [1] 1.5% | [2] -2.55% | [3] -5.7% | [4] -10% | [5] 3.9% | [6] -1.05%

Clc1ccc(-c2nnc(C34CC5CC(CC(C5)C3)C4)o2)cc1
inactive: [1] -12.1% | [2] -8.65% | [3] -11.3% | [4] 2.3% | [5] -8.5% | [6] -18.6%

Oc1cccc(C=NCCN=Cc2cccc(O)c2O)c1O.[Fe]
inactive: [1] -9.35% | [2] -5.7% | [3] 4.65% | [4] -39.7% | [5] 13.2% | [6] 1.15%

CCCCCCCCCCn1cnc2c(=O)[nH]c(N)nc21
inactive: [1] 1.85% | [2] 2.75% | [3] 9.7% | [4] -0.25% | [5] 2.8% | [6] -4.85%

COc1cccc2cc[nH]c12
inactive: [1] 0.2% | [2] 11.2% | [3] -9.2% | [4] 10.8% | [5] 7.7% | [6] 8.6%

C[n+]1c(-c2ccc(/C=N/NC(=O)c3cc(O)c(C(=O)N/N=C/c4ccc(-c5cn6ccccc6[n+]5C)cc4)cc3O)cc2)cn2ccccc21
inactive: [1] -31% | [2] -13.5% | [3] -15.7% | [4] -39.5% | [5] -31.9% | [6] -10.5%

CC(=O)N(C)c1ccc(NC(=O)/C=C/c2ccccc2)cc1
inactive: [1] 0.15% | [2] 4.25% | [3] 15.7% | [4] -9.85% | [5] 28.1% | [6] 17.1%

O=C(/C=C/c1ccccc1)c1ccc(Oc2ccccc2)cc1
inactive: [1] -13.2% | [2] -12.8% | [3] -12.9% | [4] -39.5% | [5] 7.5% | [6] -14.8%

C1CCCN(NC2=NCCO2)CC1
inactive: [1] 18.8% | [2] 4.8% | [3] 7.3% | [4] 5.95% | [5] 1.45% | [6] 25.9%

Nc1nc(N)c2ccccc2n1
inactive: [1] -11.3% | [2] 13.8% | [3] -5.2% | [4] -0.5% | [5] -6.9% | [6] -1.7%

CO[C@H]1C=C[C@]23c4cc5c(cc4CN(CC2O)[C@@H]3C1)OCO5 (some centres not stated)
inactive: [1] 8.65% | [2] -11.7% | [3] 26.4% | [4] 12.6% | [5] 2.55% | [6] -20.9%

CC(C)[Si]1(C(C)C)N([Si](C)(C)F)[Si](C(C)C)(C(C)C)N1[Si](C)(C)F
inactive: [1] 7.7% | [2] 6.25% | [3] -3.05% | [4] 21% | [5] -4.45% | [6] 26.2%

CC(=O)/C(=C/n1ccc(=O)[nH]c1=S)C(=O)Nc1ccc(Cl)cc1
inactive: [1] -32% | [2] -7.6% | [3] 4.7% | [4] 11.7% | [5] -20.4% | [6] 3.4%

CCC(=O)OCc1ccc(Cl)cc1
inactive: [1] 23.9% | [2] 11.4% | [3] 7.9% | [4] 8.6% | [5] 12.4% | [6] 4.9%

Cc1c(C)c(CSC#N)c(C)c(C)c1CSC#N
inactive: [1] 53.8% | [2] -13.6% | [3] -10.1% | [4] -1.9% | [5] 8.2% | [6] 8.55%

Cc1nnc(N=Nc2c(O)[nH]c3ccccc23)[nH]c1=O
inactive: [1] 7.05% | [2] 1.2% | [3] -6.65% | [4] -0.2% | [5] 2.65% | [6] 16.1%

C#CC(OC(=O)NC(C(=O)OC)C(C)C)(c1ccccc1)c1ccccc1 (configuration not stated)
inactive: [1] 31.1% | [2] -10.3% | [3] 14.3% | [4] -4.85% | [5] 0.2% | [6] 7.55%

OC1(c2ccccc2)c2ccccc2NC2=NCCN21 (configuration not stated)
inactive: [1] -14.7% | [2] -12.4% | [3] -10.7% | [4] -10.5% | [5] -45.9% | [6] -16.9%

Nc1nc[n+](Cc2ccccc2)c2ncn(Cc3ccccc3)c12
inactive: [1] -5.6% | [2] -23.6% | [3] -11.2% | [4] -9.25% | [5] -14.7% | [6] 3.5%

N#Cc1nc(Cc2ccccc2)oc1N
inactive: [1] 27.3% | [2] 9.2% | [3] -22% | [4] 18.4% | [5] -26.1% | [6] -22.6%

Nc1ccccc1N
inactive: [1] -7.9% | [2] -13.3% | [3] 14.4% | [4] -4.5% | [5] -29.9% | [6] -0.35%
